Reference: PubChem BioAssay (NCI)
This is part of a sample that, as a whole, favours compounds with a hit. Of some 83,000 tested, about 20% had one in any assay.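 Each cell line was grown in a 96-well plate and treated with one concentration of compound for 48 hours. Values below 10 were considered active.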 Values without a mark were called inactive. Activity calls are given as the source filed them.

Assays:
Assay in all cases: NCI-60 one-dose screen, 48 h (100 = growth as untreated, 0 = no growth, -100 = all killed)
Details in all cases: 10 µM unless noted
RPMI-8226 leukemia = system: RPMI-8226 leukemia
OVCAR-8 ovarian = system: OVCAR-8 ovarian
OVCAR-5 ovarian = system: OVCAR-5 ovarian
OVCAR-4 ovarian = system: OVCAR-4 ovarian
SK-OV-3 ovarian = system: SK-OV-3 ovarian
IGROV1 ovarian = system: IGROV1 ovarian
OVCAR-3 ovarian = system: OVCAR-3 ovarian
HS 578T breast = system: HS 578T breast
NCI/ADR-RES ovarian = system: NCI/ADR-RES ovarian

| SMILES | growth (RPMI-8226 leukemia) | growth (OVCAR-8 ovarian) | growth (OVCAR-5 ovarian) | growth (OVCAR-4 ovarian) | growth (SK-OV-3 ovarian) | growth (IGROV1 ovarian) | growth (OVCAR-3 ovarian) | growth (HS 578T breast) | growth (NCI/ADR-RES ovarian) |
| --- | --- | --- | --- | --- | --- | --- | --- | --- | --- |
| CN=S(=O)(OCCCCCOS(=O)(=NC)c1ccc(C)cc1)c1ccc(C)cc1 (stereo not given) | 75.2% | 95% | 106% | 82.8% | 100% | 13.6% | 104% | 90.1% | 89.7% |
| Nc1ccn(C2OC(CO)C(O)C2F)c(=O)n1 (stereo not given) | 73.8% | 61.8% | 93.2% | 84.4% | 103% | 109% | 80.4% | 90.8% | 73.2% |
| CC(=O)Nc1ccc(/C=C2\SC(=S)N(/C=C(\C(C)=O)C(N)=O)C2=O)cc1 | 83.9% | 92.8% | 98.7% | 99.4% | 86.9% | 105% | 105% | 95.7% | 100% |
| COc1nc2ccccc2s1 | 91.6% | 96.3% | 93.1% | 118% | 89.5% | 98.6% | 110% | 91% | 99.2% |
| Cc1ccc(N2C(=O)c3cccc4c(N)c(S(=O)(=O)O)cc(c34)C2=O)cc1 | 104% | 107% | 84.7% | 117% | 106% | 35.6% | 121% | 106% | 103% |
| S=c1nc2[nH]c3ccccc3c2n[nH]1 | 74.2% | 97.4% | 93.6% | 102% | 89.3% | 103% | 88.6% | 80.2% | 102% |
| O=c1cc(Cl)nc2ccccn12 | 114% | 110% | 101% | 120% | 110% | 96.5% | 100% | 104% | 104% |
| Cc1cccc(C)c1NC(=S)/N=C\c1c(O)[nH]c(=O)[nH]c1=O | 98.3% | 108% | 109% | 104% | 94% | 101% | 111% | 92% | 108% |
| CCOP(=O)(NC(c1ccccc1)c1ccccc1)OCC | 104% | 98.1% | 108% | 106% | 107% | 92.2% | 112% | 107% | 104% |
| CCN(Cc1ccc(Cl)c(Cl)c1)c1ccc2nc(N)nc(N)c2c1C | -54% (active) | -59.9% (active) | -100% (active) | -88.2% (active) | -97.6% (active) | -79% (active) | -93.2% (active) | -42.5% (active) | -94.4% (active) |
| CCNc1ccc2ccccc2c1N=Nc1ccc(N=Nc2ccccc2)cc1 | 95.9% | 104% | 93.1% | 98.4% | 97.4% | 0.773% (active) | 109% | 110% | 109% |
| Nc1nc2nnc(-c3ccccc3)c(-c3ccccc3)n2n1 | 50.7% | 101% | 86.3% | 101% | 102% | 127% | 185% | 88.9% | 97.2% |
| CCOC(=O)c1cc(Cl)c(O)c(Cl)c1 | 101% | 100% | 108% | 120% | 109% | 96.8% | 115% | 109% | 111% |
| Nc1nnc2cc(F)ccc2n1 | 102% | 110% | 97.9% | 115% | 91.6% | 102% | 96.2% | 97.2% | 103% |
| Cc1ccc2nc(N)nnc2c1 | 95.4% | 112% | 102% | 108% | 93.7% | 109% | 92.7% | 93.3% | 96% |
| CCCCc1ccc2nc(NC(=O)OC)[nH]c2c1 | -26.4% (active) | 11.6% | 23% | 59.4% | 15.2% | 15.8% | -57.8% (active) | 8.57% (active) | -1.32% (active) |
| CC(=O)N(C)N=Nc1ccc(C)cc1 | 102% | 112% | 83.1% | 102% | 110% | 152% | 103% | 95.1% | 99.1% |
| Cc1cc(Nc2ccc3c(c2)OCO3)c2cc3c(cc2n1)OCO3 | -19.9% (active) | 25.7% | 45% | 81.4% | 16.2% | -37.2% (active) | -45.1% (active) | -14.2% (active) | -8.22% (active) |
| c1ccc(Nc2ccccn2)nc1 | 71.2% | 100% | 102% | 100% | – | 114% | 108% | 113% | 112% |
| C[n+]1c(/C=C\C=C\N2CCCCC2)sc2ccccc21 | -30.4% (active) | -17.7% (active) | 18.2% | 16.4% | -3.97% (active) | – | -24.8% (active) | 34.5% | 62.5% |
| CCNC(=O)OCCc1c2ccccc2nc2ccccc12 | 76.7% | 98% | 111% | 98.1% | 109% | – | 109% | 90.2% | 119% |
| NC(=S)c1c(N)n(C2OC(CO)C(O)C2O)c2ncnc(N)c12 (stereo not given) | – | -10.3% (active) | 3.64% (active) | 14.5% | 5.93% (active) | -61.2% (active) | -54.1% (active) | -20.1% (active) | -1.77% (active) |
| O=c1n(CC2CO2)c(=O)n(CC2CO2)n1CC1CO1 (stereo not given) | 57.5% | 75% | 130% | 85.2% | 49.2% | -4.87% (active) | 72.7% | – | 65.5% |
| CCNCC(C)(C)O | 107% | 106% | 100% | 98.7% | – | 112% | 117% | – | 102% |
| CN(C(=S)S(=O)(=O)C12CC3CC(CC(C3)C1)C2)c1ccccc1 | – | 98.6% | 89.6% | 104% | 99.9% | 8.02% (active) | 73.7% | – | 102% |
| Cc1cccc(-[n+]2noc(N)n2)c1 | 68.5% | 100% | 99.2% | 84% | 86.3% | – | 77% | 129% | 84.8% |

| SMILES | growth (RPMI-8226 leukemia) | growth (OVCAR-8 ovarian) | growth (OVCAR-5 ovarian) | growth (OVCAR-4 ovarian) | growth (SK-OV-3 ovarian) | growth (IGROV1 ovarian) | growth (OVCAR-3 ovarian) | growth (HS 578T breast) | growth (NCI/ADR-RES ovarian) |
| --- | --- | --- | --- | --- | --- | --- | --- | --- | --- |
| C(=C\c1ccncc1)/c1ccncc1 | – | 121% | 114% | 92.4% | 120% | – | 169% | 114% | 98% |
| C=C1CC2(OC1=O)C(=O)N(C)c1ccc(I)cc12 (stereo not given) | -60% (active) | – | -10.3% (active) | -87.6% (active) | 67.6% | -66.9% (active) | -96.9% (active) | -5.25% (active) | -66% (active) |
| Cc1cc(NC(=O)c2ccccc2)c(Cl)cc1N | – | 95.9% | 103% | 97.5% | 107% | 33.3% | 119% | 109% | 102% |
| O=C(NCc1ccccc1)/C(=C/c1ccccc1)NC(=O)c1ccccc1 | 96.5% | 97.1% | 123% | 115% | – | 104% | 117% | 99.2% | 104% |
| COc1cc(C(=O)N2CCN(c3ccccc3)CC2)c2ccccc2n1 | 35.1% | – | 39.4% | 57.5% | 5.77% (active) | 17.4% | -33.5% (active) | 27% | -43.6% (active) |
| Nc1c(Br)cc(O)c2c1C(=O)c1ccccc1C2=O | 84% | – | 112% | 87.4% | 109% | 56.3% | 96.2% | 88.8% | 89.6% |
| NNC(=O)N/N=C1\C(=O)N(c2nccs2)C(=O)C(=O)C1c1nc2ccccc2s1 (stereo not given) | – | 95% | 102% | 105% | 103% | 93.2% | 102% | 96.2% | 103% |
| COc1ccc(Br)c2c1C(=O)CC2 | 112% | 106% | 97.8% | 107% | 112% | – | 103% | 140% | 110% |
| CCCCCCCCCCCCSC1=C(Cl)C(=O)C(OC)=C(OC)C1=O | – | – | 80% | 38.8% | 79.9% | 5.92% (active) | 38.8% | 67.3% | 34.9% |
| O=C1C=C[C@H](O)[C@@]2(CO)O[C@@H]12 | – | – | 126% | 90% | 115% | 27.6% | 55% | 100% | 86.3% |
| COC1=C(OC)C(=O)C(SC/C=C(\C)CCCC(C)CCCC(C)CCCC(C)C)=CC1=O (stereo not given) | – | 18.7% | 25.7% | 27.9% | 45.4% | -9.75% (active) | 13.6% | 63.6% | 11.6% |
| CCC(=O)C1C(=O)c2ccccc2C1=O | – | 99.8% | 103% | 102% | 116% | – | 104% | 135% | 106% |
| Oc1cc(O)c2c(c1)O[C@H](c1ccc(O)c(O)c1)[C@@H](O)C2 | – | 98% | 100% | – | 109% | 103% | – | 117% | 101% |
| Cc1cc(C)cc(OCC(=O)O)c1 | 108% | 100% | 94.6% | 113% | 101% | – | 124% | 105% | 105% |
| Cc1cccc2ccccc12 | 101% | – | 104% | 108% | 103% | 112% | 110% | 107% | 99.6% |
| CN1CCCN(C(c2ccccc2)c2ccc(Cl)cc2)CC1 (stereo not given) | 101% | 105% | 98.8% | 84.2% | 110% | – | 104% | 86.3% | 94% |
| O=C1Nc2ccccc2/C1=C\c1ccccc1O | – | 91.1% | 94.4% | 80.9% | 94.7% | 17.9% | 89.3% | 86.2% | 84.9% |
| Cc1cc(CC(=O)NCCO)n(CCO)c(=O)c1 | – | 103% | 106% | 108% | 104% | 108% | 106% | 101% | 106% |
| S=C=Nc1ccc2ccccc2c1 | 103% | – | 107% | – | – | 117% | 114% | 104% | 102% |
| Oc1cccnc1CN1CCCC1 | 100% | 94.7% | 97.9% | 108% | – | 102% | 117% | 104% | 108% |
| N#C/C(=C\c1ccc(C#N)cc1)C(=O)c1ccccc1 | – | 101% | 104% | 98.7% | 109% | – | 105% | 116% | 98.7% |
| O=[N+]([O-])c1c(O)c(CNCCCO)cc(CNCCCO)c1O | 116% | – | 108% | 105% | 106% | 2.99% (active) | 152% | 97.1% | 104% |
| NC(CCl)=NCC12CC3CC(CC(C3)C1)C2 | -50.4% (active) | -26.8% (active) | 7.23% (active) | 11.3% | – | – | -21.9% (active) | 47.9% | 3.54% (active) |
| CCCCCCCCCCC(=O)CCCCCCCCCC | 98.8% | 109% | 103% | 103% | 92.1% | – | 118% | 114% | 100% |
| CN1C(=O)NC(c2ccc(Cl)cc2)(c2ccc(Cl)cc2)C1=O | 84.2% | – | 112% | 96.4% | – | 91% | 104% | 90.4% | 86.8% |
| CCOC(=O)CNC(=O)Sc1ccc(C(C)(C)C)cc1 | – | – | 123% | 89.7% | 116% | 74.9% | 104% | 99.2% | 102% |
